The structures appear in SMILES notation. Results filed as inconclusive are left out. Activity calls are given as the source filed them. The call rests on the fitted dose curve; in most records, active means well fitted inhibition curve with a large enough effect; inconclusive means small, poorly fitted or top-dose-only effect; inactive means flat fitted curve, though single readings scatter.
On the % scale 0 is the no-effect control and ±100 the full control effect.

The subject of the assay is KB-3-1. The experiment in a line: Cytotoxic Profiling of Annotated Libraries Using Quantitative High-Throughput Screening (AID 1296008). Further: nearly all actives have a fitted effect of over 60% in size. The following applies: Five cell lines viability, CellTiter-Glo ATP luminescence, 48-72 h, active compounds read low. An excerpt: Cell-based phenotypic screening is a commonly used approach to discover biological pathways, novel drug targets, chemical probes and high-quality hit-to-lead molecules. Many hits identified from high-throughput screening campaign are ruled out through a series of follow-up potency, selectivity/specificity, and cytotoxicity assays. Prioritization of molecules with little or no cytotoxicity for a more in-depth downstream evaluation influence the future direction of projects, so cytotoxicity profiling of the screening libraries at early stage is essential for increasing the likelihood of candidate success. […] For the annotated library, we also examined the primary targets and mechanistic pathways regularly associated with cell death. To our knowledge, this is the first study to use high-throughput screening to profile large libraries for cytotoxicity assessment in both normal and cancer cell lines. In summary, the results generated here constitutes a valuable resource for the scientific community and provides insight on identifying cytotoxic compounds with particular mechanisms of action, and prioritizing compounds with suitable cytotoxicity profile for further evaluation.
A pintool (Kalypsys) was used to transfer 23 nL of compound solution to the 1536-well assay plates. After 48 or 72 hr incubation at 37 degree Celsius, 5% CO2 and 95% humidity, 2.5 uL of CellTiter-Glo (Promega) was dispensed into each well using a dispenser (Aspect Automation, St. Paul, MN) with solenoid valves (Lee Valves, Westbrook CT). Plates were left at room temperature for 10 min before imaging the ATP-coupled luminescence using a ViewLux microplate imager (PerkinElmer, Waltham, MA).
Background: In ATP-based viability assays light output follows the ATP content of the culture.
Turning to `COc1cc(C(=O)NCCCCCC(=O)O)cc(OC)c1OC`, the max response was 1.07% (inactive).
`CCOC(N)=O`: the max response is -7.14% (inactive).
As for `O=C(Cn1ccnc1[N+](=O)[O-])NCCO`, the figure is 0.623% (inactive); as for `C[N+](C)(C)CC(O)CC(=O)[O-]` (stereo not given), -5.76% (inactive).
For `Cc1ccc(S(=O)(=O)NC(=O)NC2CCCCCCC2)cc1`, the max response was 0.148% (inactive).
Take `CCCCCCCCCCOc1cc2c(=O)c(C(=O)OCC)c[nH]c2cc1OCC`: the max response was 7.91% (inactive).
On to `OCc1ccc(Cl)cc1Cl`, for which the max response is -1.05% (inactive).
Take `CC1(C)S[C@@H]2[C@H](N=CN3CCCCCC3)C(=O)N2[C@H]1C(=O)O`: the max response is -4.82% (inactive).
As to `O=C(NCC(O)CO)c1c(I)c(C(=O)NCC(O)CO)c(I)c(N(CCO)C(=O)CO)c1I` (stereo not given), the max response was 27.3% (inactive).
As to `OC(CCN1CCCC1)(c1ccccc1)C1CCCCC1` (stereo not given), the max response was -9.13% (inactive).
For the compound `COc1ccccc1OC(=O)Oc1ccccc1OC`, the max response is -6.45% (inactive).
Take `CN[C@@H]1[C@H](O)[C@H](NC)[C@H]2O[C@@]3(O)C(=O)C[C@@H](C)O[C@H]3O[C@@H]2[C@H]1O`: the max response was 16.3% (inactive).
Turning to `NS(=O)(=O)c1cc2c(cc1C(F)(F)F)NCNS2(=O)=O`, the max response was -0.385% (inactive).
As for `NS(=O)(=O)c1cc(C2(O)NC(=O)c3ccccc32)ccc1Cl` (stereo not given), the max response was -1.8% (inactive).
With `CCCNC(C)(C)COC(=O)c1ccccc1`, the max response is 0.448% (inactive).
On to `CC1(C)[C@@H](OC(=O)CCC(=O)O)CC[C@]2(C)[C@H]3C(=O)C=C4[C@@H]5C[C@@](C)(C(=O)O)CC[C@]5(C)CC[C@@]4(C)[C@]3(C)CC[C@@H]12`, for which the max response is -3.96% (inactive).
As for `CC(C)(C)C(=O)OCOC(=O)[C@@H]1N2C(=O)[C@@H](NC(=O)[C@H](N)c3ccccc3)[C@H]2SC1(C)C`, the max response was -7.55% (inactive).
Consider `O=C(O)C(S)C(S)C(=O)O` (stereo not given), for which the max response is -23% (inactive).
For `CCN(CC)CCOC(=O)C(c1ccccc1)c1ccccc1`, the max response is 0.686% (inactive).
Consider `COc1ccccc1Oc1c(NS(=O)(=O)c2ccc(C(C)(C)C)cc2)nc(-c2ncccn2)nc1OCCO`, for which the max response is -7.61% (inactive).
As for `CN1CCCN=C1COC(=O)C(O)(c1ccccc1)C1CCCCC1` (stereo not given), the max response is -13.9% (inactive).
In the case of `CC(C)CCOC(=O)c1ccc(N(C)C)cc1`, the max response is 11.7% (inactive).
As for `CC(=O)NCc1c(I)c(NC(C)=O)c(I)c(C(=O)O)c1I`, the max response is 5.09% (inactive).
With `CCCCCCCCCCCCCCCCN`, the max response is 5.46% (inactive).
Take `CCCCCCCCCCCCCCCCCCO`: the max response was 12.1% (inactive).
Turning to `COc1ccc(NS(=O)(=O)c2ccc(N)cc2)nn1`, the max response is 14.2% (inactive).
On to `C=CCOc1ccccc1OCC(O)CNC(C)C` (stereo not given), for which the max response was -1.61% (inactive).
As to `C[N+]1(C)CCCC(OC(=O)C(O)(c2ccccc2)c2ccccc2)C1` (stereo not given), the max response was -3.88% (inactive).
For `NS(=O)(=O)c1cc(-c2nn[nH]n2)c(NCc2cccs2)cc1Cl`, the max response is -9.88% (inactive).
As for `O=C(O)Cc1cn(-c2ccccc2)nc1-c1ccc(Cl)cc1`, the figure is 2.82% (inactive); as for `CNc1c2c(nn1C)CCCC2`, -8.03% (inactive).
Take `CC(=O)NS(=O)(=O)c1ccc(N)cc1`: the max response was 3.12% (inactive).
Regarding `NNC(=O)CP(=O)(c1ccccc1)c1ccccc1`, the max response was -1.94% (inactive).
As to `NC(=O)CC[C@@H](N)C(=O)O`, the max response was -2.46% (inactive).
The figure for `O=C(O)Cn1c(C(=O)Nc2nc(-c3ccccc3Cl)cs2)cc2ccccc21` is -7.98% (inactive).
For `CCCCCCCCCCC(CO)CCCCCCCC` (stereo not given), the max response is 12.2% (inactive).
As to `O=C(/C=C/c1ccc(O)c(O)c1)O[C@@H]1C[C@@](OC(=O)/C=C/c2ccc(O)c(O)c2)(C(=O)O)C[C@@H](O)[C@@H]1O`, the max response was -0.0821% (inactive).
As to `CCCCCOC(=O)Nc1nc(=O)n([C@@H]2O[C@H](C)[C@@H](O)[C@H]2O)cc1F`, the max response was -8.69% (inactive).
Turning to `CC(C)=CCC/C(C)=C/CO`, the max response was 8.27% (inactive).
Consider `OCCN1C[C@H](O)[C@@H](O)[C@H](O)[C@H]1CO`, for which the max response is 4.48% (inactive).
